PubChem BioAssay (NCI)
About 83,000 compounds went through this panel and 20% of them were active in at least one assay; those are over-represented in the sample as a whole.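 Step 1: grow cells in 96-well plates. Step 2: add test compound at a single concentration. Step 3: incubate 48 h. Step 4: record percent growth.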 Active and inactive are the calls of the source. Rule for the calls: active = growth percent below 10; inactive = the rest.

Experiments:
Test in all cases: NCI-60 one-dose screen, 48 h (100 = growth as untreated, 0 = no growth, -100 = all killed)
Details in all cases: 10 µM unless noted
SR leukemia = test system: SR leukemia
RPMI-8226 leukemia = test system: RPMI-8226 leukemia
OVCAR-8 ovarian = test system: OVCAR-8 ovarian
OVCAR-5 ovarian = test system: OVCAR-5 ovarian
OVCAR-4 ovarian = test system: OVCAR-4 ovarian
SK-OV-3 ovarian = test system: SK-OV-3 ovarian
IGROV1 ovarian = test system: IGROV1 ovarian
OVCAR-3 ovarian = test system: OVCAR-3 ovarian
NCI/ADR-RES ovarian = test system: NCI/ADR-RES ovarian
HS 578T breast = test system: HS 578T breast

Measured: growth

Cc1cc(NC(=O)c2cccc(C(F)(F)F)c2)ccc1-n1ccc2c(NC(=O)c3ccccc3)nccc21
inactive: SR leukemia 96.3% | RPMI-8226 leukemia 73.3% | OVCAR-8 ovarian 98.2% | OVCAR-5 ovarian 98.3% | OVCAR-4 ovarian 96.7% | SK-OV-3 ovarian 108% | IGROV1 ovarian 92.7% | OVCAR-3 ovarian 95.7% | NCI/ADR-RES ovarian 102%

Cc1c(F)cccc1NC(=O)c1sc2nc3c(cc2c1N)CCCCC3
inactive: SR leukemia 16.8% | RPMI-8226 leukemia 35.3% | OVCAR-8 ovarian 80.3% | OVCAR-5 ovarian 90.1% | OVCAR-4 ovarian 75.6% | SK-OV-3 ovarian 66.2% | IGROV1 ovarian 53.7% | OVCAR-3 ovarian 34.6% | HS 578T breast 54.3% | NCI/ADR-RES ovarian 43.9%

COc1ccc(-c2cc(-c3nnc(SC/C(=N\O)c4ccccc4)n3-c3ccccc3)c3ccccc3n2)cc1
inactive: SR leukemia 86.8% | RPMI-8226 leukemia 97.9% | OVCAR-8 ovarian 98.7% | OVCAR-5 ovarian 119% | OVCAR-4 ovarian 113% | SK-OV-3 ovarian 79.4% | IGROV1 ovarian 105% | OVCAR-3 ovarian 107% | HS 578T breast 98.4% | NCI/ADR-RES ovarian 104%

COc1ccc(CNc2nc3ccccc3c3c(=O)c4ccccc4sc23)cc1OC
inactive: SR leukemia 65.3% | RPMI-8226 leukemia 87.3% | OVCAR-8 ovarian 64.8% | OVCAR-5 ovarian 97.2% | OVCAR-4 ovarian 62.1% | SK-OV-3 ovarian 81.9% | IGROV1 ovarian 80.6% | OVCAR-3 ovarian 82.6% | HS 578T breast 65.8% | NCI/ADR-RES ovarian 74.3%

O=C(NOC1OC(CO)C(O)C(O)C1O)Nc1ccccc1 (stereo not given)
inactive: SR leukemia 75.2% | RPMI-8226 leukemia 87.3% | OVCAR-8 ovarian 103% | OVCAR-5 ovarian 100% | OVCAR-4 ovarian 105% | SK-OV-3 ovarian 95.7% | IGROV1 ovarian 111% | OVCAR-3 ovarian 105% | NCI/ADR-RES ovarian 109%

NN=C(c1ccc(Cl)cc1)c1ccc(Cl)cc1
inactive: SR leukemia 104% | RPMI-8226 leukemia 102% | OVCAR-8 ovarian 104% | OVCAR-5 ovarian 95% | OVCAR-4 ovarian 103% | SK-OV-3 ovarian 105% | IGROV1 ovarian 119% | OVCAR-3 ovarian 107% | NCI/ADR-RES ovarian 108%

Nc1ncnc2c1c(C(F)(F)F)cn2[C@@H]1O[C@H](CO)[C@@H](O)[C@H]1O
inactive: OVCAR-8 ovarian 18.1% | OVCAR-5 ovarian 15.6% | OVCAR-4 ovarian 24.6% | SK-OV-3 ovarian 28.2% | IGROV1 ovarian 12.9%
active: SR leukemia 1.01% | RPMI-8226 leukemia -20.3% | OVCAR-3 ovarian 5.78% | NCI/ADR-RES ovarian 7.35%

O=C(Nc1ccc(-n2ccc3c(NC(=O)c4ccccc4)ncnc32)cc1)c1cccc(C(F)(F)F)c1
inactive: RPMI-8226 leukemia 20.1% | OVCAR-8 ovarian 40.9% | OVCAR-5 ovarian 62.3% | OVCAR-4 ovarian 97.1% | SK-OV-3 ovarian 61.2% | IGROV1 ovarian 43.1% | OVCAR-3 ovarian 54.4% | NCI/ADR-RES ovarian 50.7%
active: SR leukemia 2.8%

COc1ccc(-c2nnc(NC(=O)CN3CCN(c4cc5c(cc4F)c(=O)c(C(=O)O)cn5C4CC4)CC3)s2)cc1OC
inactive: SR leukemia 102% | RPMI-8226 leukemia 102% | OVCAR-8 ovarian 98.4% | OVCAR-5 ovarian 106% | OVCAR-4 ovarian 104% | SK-OV-3 ovarian 98.6% | IGROV1 ovarian 104% | OVCAR-3 ovarian 106% | NCI/ADR-RES ovarian 103%

CC(=O)Oc1ccc(C(OC(C)=O)OC(C)=O)cc1
inactive: SR leukemia 88.8% | RPMI-8226 leukemia 107% | OVCAR-8 ovarian 114% | OVCAR-5 ovarian 108% | OVCAR-4 ovarian 117% | SK-OV-3 ovarian 97.6% | IGROV1 ovarian 109% | OVCAR-3 ovarian 103% | NCI/ADR-RES ovarian 103%

COC1=C(OC)C(=O)C=CC1=O
inactive: SR leukemia 38.1% | RPMI-8226 leukemia 91.4% | OVCAR-8 ovarian 110% | OVCAR-5 ovarian 116% | OVCAR-4 ovarian 102% | SK-OV-3 ovarian 114% | IGROV1 ovarian 96.5% | OVCAR-3 ovarian 83.6% | NCI/ADR-RES ovarian 109%

O=C(Nc1cccc(-n2ccc3c(NC(=O)c4ccccc4)nccc32)c1)Nc1ccc(Cl)c(C(F)(F)F)c1
inactive: OVCAR-5 ovarian 27.6% | OVCAR-4 ovarian 73.7% | IGROV1 ovarian 16.7%
active: SR leukemia -11.6% | RPMI-8226 leukemia -35% | OVCAR-8 ovarian 4.34% | SK-OV-3 ovarian 7.74% | OVCAR-3 ovarian -21.1% | NCI/ADR-RES ovarian -10.9%

O=C(NCCNc1nccc(-c2c(-c3cccc(O)c3)nc3sccn23)n1)c1ccccc1O
inactive: SR leukemia 63.2% | RPMI-8226 leukemia 11.6% | OVCAR-8 ovarian 41.3% | OVCAR-5 ovarian 88.7% | OVCAR-4 ovarian 96.2% | SK-OV-3 ovarian 60.5% | IGROV1 ovarian 31.6% | OVCAR-3 ovarian 60.2% | NCI/ADR-RES ovarian 73.6%
